Records with an inconclusive call do not appear. Calls of active or inactive are those of the source. Calls come from the whole dose curve; as a rule, active = well fitted curve in the direction sought with a large enough effect; inconclusive = small, poorly fitted or top-dose-only effect, or another doubt; inactive = no such curve, though single readings can be large; an effect the other way counts as inactive or inconclusive.
What was measured:
[1] = molecular target: Rap guanine nucleotide exchange factor 3 (Homo sapiens) (UniProt O95398); experiment: Confirmatory qHTS for agonist of cAMP-regulated guanine nucleotide exchange factor 3 (EPAC1) (AID 1645881); conditions: EPAC1 Rap1B BODIPY-GDP exchange fluorescence; series mostly up to 154 µM;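 note: EPAC1 catalysed release of BODIPY-GDP from Rap1B seen as fluorescence loss; 100% = effect of cAMP agonist control; nearly all actives have a fitted effect of over 75% in size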
[2] = molecular target: Rap guanine nucleotide exchange factor 4 (Homo sapiens) (UniProt Q8WZA2); experiment: Confirmatory qHTS for agonist of cAMP-regulated guanine nucleotide exchange factor 4 (EPAC2) (AID 1645884); conditions: EPAC2 GEF activity, Rap1B-BODIPY-GDP fluorescence; series mostly up to 154 µM;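 note: nucleotide exchange releases bodipy-GDP from Rap1 and this lowers its fluorescence; % is set by controls: 0 for no effect and ±100 for the full control effect; nearly all actives have a fitted effect of over 65% in size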
[3] = molecular target: Rap guanine nucleotide exchange factor 4 (Homo sapiens) (UniProt Q8WZA2); experiment: Confirmatory qHTS for antagonist of cAMP-regulated guanine nucleotide exchange factor 4 (EPAC2) (AID 1645885); conditions: EPAC2 Rap1B-BODIPY-GDP exchange fluorescence, biochemical; series mostly up to 12.7 µM; note: nearly all actives have a fitted effect of over 25% in size; note: potency is the fitted concentration of half-maximal effect; for activity change, negative = inhibition: % is set by controls: 0 for no effect and ±100 for the full control effect
[4] = molecular target: Rap guanine nucleotide exchange factor 3 (Homo sapiens) (UniProt O95398); experiment: Counterscreen qHTS for antagonist of cAMP-regulated guanine nucleotide exchange factor 3 (EPAC1) (AID 1645888); conditions: Rap1B-BODIPY-GDP nucleotide exchange, fluorescence; series mostly up to 154 µM;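 note: fluorescence loss as bound BODIPY-GDP is released from Rap1B; % of control where 0% means no effect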
Procedure, shortened: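 Rap1B–BODIPY-GDP (250 nM) with 50 uM GDP; compounds pin-transferred to 9.74 nM–152 uM final (activator) or from 7.32 nM upwards (inhibitor). Fluorescence Ex/Em 480/540 nm read at 5 and 30 min, then after adding cAMP or buffer, at room temperature.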

Chain of Rap guanine nucleotide exchange factor 4 (Homo sapiens) (Q8WZA2 whole entry, looked up): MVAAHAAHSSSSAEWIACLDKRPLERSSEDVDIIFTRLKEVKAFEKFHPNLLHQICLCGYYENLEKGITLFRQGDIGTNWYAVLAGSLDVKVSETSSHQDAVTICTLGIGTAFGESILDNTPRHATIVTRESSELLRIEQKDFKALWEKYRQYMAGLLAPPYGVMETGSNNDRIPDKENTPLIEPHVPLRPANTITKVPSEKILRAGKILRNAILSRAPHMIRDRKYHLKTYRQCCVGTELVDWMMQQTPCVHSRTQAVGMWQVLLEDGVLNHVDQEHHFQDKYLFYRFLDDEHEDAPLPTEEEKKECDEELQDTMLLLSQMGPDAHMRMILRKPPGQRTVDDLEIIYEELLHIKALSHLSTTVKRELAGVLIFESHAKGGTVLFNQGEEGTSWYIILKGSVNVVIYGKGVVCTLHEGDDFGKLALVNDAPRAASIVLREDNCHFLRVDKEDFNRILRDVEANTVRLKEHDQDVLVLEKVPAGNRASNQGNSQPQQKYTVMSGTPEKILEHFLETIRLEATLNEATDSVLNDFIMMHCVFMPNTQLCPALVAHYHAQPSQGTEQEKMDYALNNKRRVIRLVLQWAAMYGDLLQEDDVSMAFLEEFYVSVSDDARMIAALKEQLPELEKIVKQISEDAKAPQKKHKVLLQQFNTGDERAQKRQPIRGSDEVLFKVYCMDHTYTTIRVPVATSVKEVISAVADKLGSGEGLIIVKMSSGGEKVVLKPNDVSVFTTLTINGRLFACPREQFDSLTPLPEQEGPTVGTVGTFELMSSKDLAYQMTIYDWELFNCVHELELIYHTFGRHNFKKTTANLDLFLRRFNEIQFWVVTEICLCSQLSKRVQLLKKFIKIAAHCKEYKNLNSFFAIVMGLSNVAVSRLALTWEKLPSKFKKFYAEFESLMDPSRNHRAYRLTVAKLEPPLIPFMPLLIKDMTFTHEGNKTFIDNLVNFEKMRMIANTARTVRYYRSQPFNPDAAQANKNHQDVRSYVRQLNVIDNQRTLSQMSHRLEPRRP
Chain of Rap guanine nucleotide exchange factor 3 (Homo sapiens) (O95398 whole entry, looked up): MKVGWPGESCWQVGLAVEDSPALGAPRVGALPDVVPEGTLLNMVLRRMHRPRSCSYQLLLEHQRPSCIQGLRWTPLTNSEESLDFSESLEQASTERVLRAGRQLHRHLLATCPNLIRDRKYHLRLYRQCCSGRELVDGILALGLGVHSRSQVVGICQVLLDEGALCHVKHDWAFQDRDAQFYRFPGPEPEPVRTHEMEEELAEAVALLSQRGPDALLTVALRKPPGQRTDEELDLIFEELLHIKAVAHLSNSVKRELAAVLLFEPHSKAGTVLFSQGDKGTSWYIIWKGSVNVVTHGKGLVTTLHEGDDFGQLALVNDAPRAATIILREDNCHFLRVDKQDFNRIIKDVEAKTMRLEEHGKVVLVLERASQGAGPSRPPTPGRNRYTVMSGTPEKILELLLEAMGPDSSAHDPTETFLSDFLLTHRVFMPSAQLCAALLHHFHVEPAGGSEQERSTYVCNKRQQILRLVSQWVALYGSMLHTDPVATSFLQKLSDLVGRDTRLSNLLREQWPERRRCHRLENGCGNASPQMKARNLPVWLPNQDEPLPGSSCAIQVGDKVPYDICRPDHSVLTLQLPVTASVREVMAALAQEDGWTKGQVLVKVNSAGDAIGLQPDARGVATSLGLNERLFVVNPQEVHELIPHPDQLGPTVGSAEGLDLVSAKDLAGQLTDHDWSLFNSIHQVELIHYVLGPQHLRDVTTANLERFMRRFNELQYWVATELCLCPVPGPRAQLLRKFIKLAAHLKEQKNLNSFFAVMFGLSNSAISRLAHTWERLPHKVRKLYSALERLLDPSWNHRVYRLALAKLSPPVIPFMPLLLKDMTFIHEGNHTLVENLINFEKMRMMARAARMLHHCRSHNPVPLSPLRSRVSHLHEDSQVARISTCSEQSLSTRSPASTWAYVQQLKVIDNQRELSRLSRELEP

Cc1cccc(Nc2nnc(SC/C(O)=C(\C#N)c3nc4ccccc4[nH]3)s2)c1
inactive: Potency [1] | Potency [2] | Potency [3] | Potency [4]

CCc1nc2c(OCc3ccc(C(F)(F)F)cc3)cccn2c1N(C)C(=O)C(C)C
inactive: Potency [1] | activation [2] -0.706% [at 17.1 µM, percent relative to cAMP agonist control] | Potency [3] | activity change, negative = inhibition [4] -5.96% [at 30.8 µM]

O=C(COc1ccc(Cl)cc1)NC1=NN(c2ccccc2)C(=O)C1
inactive: Potency [1] | Potency [2] | Potency [3] | Potency [4]

COc1cc(/C=C2\SC(=O)N(c3cccc(Cl)c3)C2=O)cc([N+](=O)[O-])c1O
inactive: Potency [1] | Potency [2] | Potency [3] | Potency [4]

NC(=O)[C@H]1CC2(CC(c3cccc(NC(=O)[C@H]4CCC(=O)N4)c3)=NO2)CN1C(=O)c1ccccc1 (stereo not given in full)
inactive: Potency [1] | Potency [2] | Potency [3] | Potency [4]

O=C(Nc1c(-c2ccc3c(c2)OCO3)[nH][nH]c1=O)c1ccccc1
inactive: Potency [1] | Potency [2] | Potency [3] | Potency [4]

O=C(Nc1ccccc1C(=O)O)c1cccc(NC(=O)c2ccc(Br)o2)c1
inactive: Potency [1] | Potency [2] | Potency [3] | Potency [4]

CC(C)CNc1ncnc2onc(-c3ccc(Cl)cc3)c12
inactive: Potency [1] | Potency [2] | Potency [3] | Potency [4]

C#Cc1ccc([C@@H]2C=C(C(=O)OCC=C)O[C@H](OCc3ccc(CO)cc3)C2)cc1
inactive: Potency [1] | activation [2] -0.524% [at 17.1 µM, percent relative to cAMP agonist control] | Potency [3] | activity change, negative = inhibition [4] -8.75% [at 30.8 µM]

CC(C)(C)C1CCc2c(sc3nc(SCC(=O)O)nc(N)c23)C1 (stereo not given)
inactive: Potency [1] | activation [2] 8.5% [at 17.1 µM, percent relative to cAMP agonist control] | Potency [3] | activity change, negative = inhibition [4] -1.53% [at 30.8 µM]

COc1ccccc1C(C(=O)c1ccccc1)c1ccc(O)cc1 (stereo not given)
inactive: Potency [1] | activation [2] 3.15% [at 17.1 µM, percent relative to cAMP agonist control] | Potency [3] | activity change, negative = inhibition [4] -22.7% [at 30.8 µM]

CCOC(=O)c1c(C)oc2c1c(C=NCCO)c(O)c1ccccc12
inactive: Potency [1] | activation [2] 10.2% [at 17.1 µM, percent relative to cAMP agonist control] | Potency [3] | activity change, negative = inhibition [4] 33.4% [at 30.8 µM]

CCCC1=C/C(=C/c2ccc(-c3ccccc3OC)o2)C(=O)O1
inactive: Potency [1] | activation [2] 1.16% [at 17.1 µM, percent relative to cAMP agonist control] | Potency [3] | activity change, negative = inhibition [4] -9.78% [at 30.8 µM]

CC1=NN(c2ccccc2)C(=O)C1=Cc1ccccc1
inactive: Potency [1] | activation [2] -2.46% [at 17.1 µM, percent relative to cAMP agonist control] | Potency [3] | activity change, negative = inhibition [4] 42% [at 30.8 µM]

CCc1nc2c(OCc3ccc(C(=O)OC)cc3)cccn2c1N(C)C(=O)c1ccc(C)cc1
inactive: Potency [1] | Potency [2] | Potency [3] | Potency [4]

CCn1c(=O)c(C(=O)Nc2ccccc2S(N)(=O)=O)c(O)c2ccccc21
inactive: Potency [1] | Potency [2] | Potency [3] | Potency [4]

OC(CSc1ccccc1)CN1CCN(c2cccc(Cl)c2)CC1 (stereo not given)
inactive: Potency [1] | activation [2] 5.38% [at 17.1 µM, percent relative to cAMP agonist control] | Potency [3] | activity change, negative = inhibition [4] 12.2% [at 30.8 µM]

COc1ccc2ccc(C(C)(C(C)=O)C(=O)OC(C)C)cc2c1 (stereo not given)
inactive: Potency [1] | activation [2] 5.56% [at 17.1 µM, percent relative to cAMP agonist control] | Potency [3] | activity change, negative = inhibition [4] -29.5% [at 30.8 µM]

CC(C)Cc1ccc(CN2CCCC(NC(=O)c3cnc4ccccn4c3=O)C2)cc1 (stereo not given)
inactive: Potency [1] | activation [2] 12.4% [at 17.1 µM, percent relative to cAMP agonist control] | Potency [3] | activity change, negative = inhibition [4] 5.64% [at 30.8 µM]

Oc1ccc(-c2nc(-c3ccc(O)c(O)c3)cs2)cc1
inactive: Potency [1] | Potency [2] | Potency [3] | Potency [4]

O=C(Nc1ccc(S(=O)(=O)Nc2nccs2)cc1)c1cc(-c2ccccn2)nc2ccccc12
inactive: Potency [1] | activation [2] 4.2% [at 17.1 µM, percent relative to cAMP agonist control] | Potency [3] | activity change, negative = inhibition [4] -7.32% [at 30.8 µM]

Cc1noc(C)c1COc1ccccc1C(=O)NC(C)c1ccc(Cl)cc1 (stereo not given)
inactive: Potency [1] | Potency [2] | Potency [4]
active: Potency [3] 33.8 µM

COc1cc2c(cc1OC)C(c1cccs1)N(C(=O)C(C)C)CC2 (stereo not given)
inactive: Potency [1] | Potency [2] | Potency [3] | Potency [4]

N#C/C(=C/C1=C(N2CCOCC2)C(=C/c2cccc([N+](=O)[O-])c2)/CC1)C(=O)Nc1ccccc1F
inactive: Potency [1] | activation [2] 1.67% [at 17.1 µM, percent relative to cAMP agonist control] | Potency [3] | activity change, negative = inhibition [4] -3.26% [at 30.8 µM]

O=C(NCc1ccccc1)C(c1ccccc1)n1c(=O)c(-c2ccco2)nc2ccccc21 (stereo not given)
inactive: Potency [1] | activation [2] 3.56% [at 17.1 µM, percent relative to cAMP agonist control] | Potency [3] | activity change, negative = inhibition [4] 5.07% [at 30.8 µM]

COCCNc1nc2cc(-c3ccsc3)sc2c(=O)n1C
inactive: Potency [1] | Potency [2] | Potency [3] | Potency [4]

CCc1nc2c(OCc3ccc(C(F)(F)F)cc3)cccn2c1N(C)C(=O)c1ccc(C)cc1
inactive: Potency [1] | Potency [2] | Potency [3] | Potency [4]

C=CCN1C(=O)[C@@H]2Cc3c([nH]c4ccccc34)C(c3ccc(O)cc3)N2C1=S (stereo not given in full)
inactive: Potency [1] | Potency [2] | Potency [3] | Potency [4]

CCOC(=O)c1ccccc1NC(=O)c1c(C)oc2ncnc(N3CCOCC3)c12
inactive: Potency [1] | Potency [2] | Potency [3] | Potency [4]

Cc1ccccc1OCC(=O)Nc1ccccc1N1CCC(C)CC1
inactive: Potency [1] | Potency [2] | Potency [4]
active: Potency [3] 42.6 µM

COc1ccccc1-c1nnc(SCC(=O)c2ccc(C3CCCCC3)cc2)n1Cc1ccco1
inactive: Potency [1] | Potency [2] | Potency [3] | Potency [4]

Cc1cc(C)c(S(=O)(=O)c2ccccc2)c(OC(=O)c2c(F)cccc2F)n1
inactive: Potency [1] | activation [2] -4.73% [at 17.1 µM, percent relative to cAMP agonist control] | Potency [3] | activity change, negative = inhibition [4] 8% [at 30.8 µM]

CCOC(=O)c1cc2c(ccn2C)n1CC(=O)N1CCN(c2cccc(C(F)(F)F)c2)CC1
inactive: Potency [1] | activation [2] 0% [at 17.1 µM, percent relative to cAMP agonist control] | Potency [3] | activity change, negative = inhibition [4] 12.9% [at 30.8 µM]

CCN(CC)CC#CC(OC)(c1ccccc1)c1ccccc1
inactive: Potency [1] | Potency [2] | Potency [3] | Potency [4]

COc1ccccc1-c1oc2ccccc2c1C#CC(C)(C)O
inactive: Potency [1] | Potency [2] | Potency [3] | Potency [4]

CCOC(=O)c1c(NC(=O)CSc2nnnn2-c2ccccc2OCC)sc2c1CC(C)(C)NC2(C)C
inactive: Potency [1] | activation [2] 5.6% [at 17.1 µM, percent relative to cAMP agonist control] | Potency [3] | activity change, negative = inhibition [4] -5.37% [at 30.8 µM]

COc1ccc(NC(=S)N(CCCN2CCOCC2)C(C)c2cc3cccc(OC)c3o2)cc1 (stereo not given)
inactive: Potency [1] | Potency [2] | Potency [3] | Potency [4]

CCOC(=O)C1=CN(Cc2cccc(F)c2)S(=O)(=O)NC1c1ccc(Br)cc1F (stereo not given)
inactive: Potency [1] | Potency [2] | Potency [3] | Potency [4]

CCc1nc2sc3ccccc3c(=O)c2c(=O)n1Cc1ccco1
inactive: Potency [1] | Potency [2] | Potency [4]
active: Potency [3] 75.7 µM

Cc1csc(NC(=O)CSc2sc3c(O)cc(=O)[nH]c3c2C#N)n1
inactive: Potency [1] | Potency [2] | Potency [3] | Potency [4]

Cc1ccccc1NC(=O)c1sc2nc(-c3cc4ccccc4oc3=O)[nH]c(=O)c2c1C
inactive: Potency [1] | Potency [2] | outcome [3] inactive; activator; fitted 0.8492 uM [at 12.7 µM] | Potency [4]

O=C(N/N=C/c1coc2ccc(Cl)cc2c1=O)c1cc(O)cc(O)c1
inactive: Potency [1] | Potency [2] | Potency [3] | Potency [4]

O=C(CCCn1c(SCC(=O)c2ccc(O)c(O)c2)nc2ccccc2c1=O)NCC1CCCO1 (stereo not given)
inactive: Potency [1] | Potency [2] | Potency [3] | Potency [4]

COc1ccc(OC)c(NC(=O)C2(C)CCN2CCc2ccccc2)c1 (stereo not given)
inactive: Potency [1] | Potency [2] | Potency [4]
active: Potency [3] 42.6 µM

Cc1cc(C)c(S(=O)(=O)/N=C2\C=C(Nc3ccc(C(=O)O)cc3)C(=O)c3ccccc32)c(C)c1
inactive: Potency [1] | Potency [2] | Potency [3] | Potency [4]

Clc1cccc(Cc2c(-c3ccco3)nc3ccc(Br)cn23)c1
inactive: Potency [1] | activation [2] 2.6% [at 17.1 µM, percent relative to cAMP agonist control] | Potency [3] | activity change, negative = inhibition [4] -13.4% [at 30.8 µM]

CC(c1ccccc1)n1cc2c(c1-c1ccccc1Br)c(=O)n(C)c(=O)n2C (stereo not given)
inactive: Potency [1] | Potency [2] | Potency [3] | Potency [4]

COC(=O)C1(C)CC1(c1ccccc1)c1ccccc1 (stereo not given)
inactive: Potency [1] | activation [2] 12.4% [at 17.1 µM, percent relative to cAMP agonist control] | Potency [3] | activity change, negative = inhibition [4] 1.55% [at 30.8 µM]

O=C1C(Cl)=C(NCCc2ccccc2)C(=O)c2ccccc21
inactive: Potency [1] | Potency [2] | Potency [3] | Potency [4]

COc1ccc(/C=C/C(=O)Oc2ccc(C)c(C)c2)cc1OC
inactive: Potency [1] | Potency [2] | Potency [3] | Potency [4]
